HCMV antiviral = human cytomegalovirus inhibition | HFF cells, HCMV-luciferase reporter, 72 h; hits give low values | activity change, negative = inhibition, % at 57.5 µM | 4.5% of 410,000 active | AID 1259415; in the data active = activity change below about -60%; inconclusive = no clear call, values can overlap the other calls; inactive = above about -39%
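Screen run at 2 compound doses on HFFs infected with reporter HCMV, MOI 1 PFU/cell. Luciferase activity from cell lysates at 72 h post infection gave inhibition relative to buffer-only and Salinomycin wells.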
Sm TGR block = inhibitors of Schistosoma mansoni thioredoxin glutathione reductase; 3% of 360,000 active; Q962Y6; Potency, µM (doses to about 114 µM), hits mostly inhibitors; purified TGR, DTNB reduction, TNB absorbance 405 nm; AID 485364; also: nearly all actives have a fitted effect of over 60% in size
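TGR 20 nM + NADPH 100 uM (dispensed conc.), cpd preinc 15 min RT; start with NADPH (500 uM addition) then DTNB (15 mM addition). Kinetic TNB absorbance, 405 nm filter. Four-parameter Hill fit across titration.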
Pf growth 96h = P. falciparum growth inhibition at 96 hours | P. falciparum luciferase reporter growth, 96 h | Potency, µM (titrated, usually from 28.7 µM), most hits filed as inhibitors | 6.9% of 320,000 active
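Compounds incubated with erythrocytes infected by luciferase-expressing P. falciparum (2% hematocrit, 0.05% parasitemia final) for 96 hours, 37 C in 5% CO2. Growth inhibition scored as decreased luciferase luminescence.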
Pf growth 48h = P. falciparum growth inhibition at 48 hours (one generation) | 5.9% of 310,000 active | P. falciparum luciferase growth in erythrocytes, 48 h | Potency, µM (doses to about 28.7 µM), hits mostly inhibitors | AID 504832
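Luciferase-expressing P. falciparum in infected erythrocytes (2% hematocrit, 0.1% parasitemia final) in RPMI 1640/0.5% Albumax were exposed to compound for 48 hours at 37 C, 5% CO2; growth read as luminescence.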
Giardia FBPA inh = blocks Giardia fructose-bisphosphate aldolase activity | A8B2U2 | purified Giardia FBPA | Potency, µM (highest dose often 59.6 µM), actives largely listed as inhibitors | 0.71% of 290,000 active | AID 2451; also: nearly all actives have a fitted effect of over 55% in size
Target sequence (A8B2U2 whole entry, looked up): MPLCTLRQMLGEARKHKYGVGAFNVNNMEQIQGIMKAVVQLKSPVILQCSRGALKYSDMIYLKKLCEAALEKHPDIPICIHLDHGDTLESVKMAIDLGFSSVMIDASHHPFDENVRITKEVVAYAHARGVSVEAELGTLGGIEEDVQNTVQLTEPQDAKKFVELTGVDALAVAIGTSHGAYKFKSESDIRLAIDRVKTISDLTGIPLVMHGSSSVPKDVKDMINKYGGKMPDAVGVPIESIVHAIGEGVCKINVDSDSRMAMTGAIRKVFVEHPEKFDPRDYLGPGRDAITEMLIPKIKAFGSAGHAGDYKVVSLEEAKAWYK
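Giardia FBPA (40 nM reagent) was preincubated 10 min at RT with compound (up to 57.5 uM final), then substrate plus GAPDH/TPI/NAD/arsenate coupling system with diaphorase/resazurin was added; resorufin fluorescence (525/598 nm) was read after 20 min.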
A number is an active result; - = inactive; ? = inconclusive; . = no result given; ! = a repeat was not active; [ ] = dose if it differs, or a comment. In the library only some 14% were active in any assay of this set; here they are far more common. Unless noted, calls follow the shape of the dose curve; as a rule, active = well fitted curve in the direction sought with a large enough effect; inconclusive = small, poorly fitted or top-dose-only effect, or another doubt; inactive = no such curve, though single readings can be large; an effect the other way counts as inactive or inconclusive.

SMILES | HCMV antiviral | Sm TGR block | Pf growth 96h | Pf growth 48h | Giardia FBPA inh
N#Cc1c2n(c3c(=S)nc[nH]c13)CCCCC2 | -75 | - | - | - | ?
Cc1ccc(NC(=O)CN(C)C(=O)C2CSC3(C)CCC(=O)N23)cc1 (centres undefined) | - | . | . | . | .
C=CCN1C(=O)/C(=C/c2ccc(O)cc2)S/C1=N/c1nccs1 | ? | - | ? | - | -
COc1ccc(OC)c(N2Cc3ccccc3C2)c1 | - | ? | 12µM | 5.9µM | ?
O=C(CN1C(=O)CN=C(c2ccccc2)c2ccccc21)NCc1ccco1 | - | 40µM | ? | - | -
C[C@H]1[C@@H](NS(=O)(=O)c2ccccc2)CC[C@@]23CCCN2C(=O)CCC[C@@H]13 | - | . | . | . | .
O=C(CCCc1nc(-c2ccccc2)no1)Nc1cccnc1 | - | - | ? | - | -
Cn1c(=O)c2c(nc(NCCO)n2CCc2ccccc2)n(C)c1=O | ? | - | 10µM | - | -
O=C(N/N=C/c1cc(Cl)ccc1O)C(=O)Nc1ccccc1OC(F)(F)C(F)F | -88.5 | - | - | ? | -
CCOC(=O)NC1(NCC(C)C)Oc2ccccc2O1 | - | 22µM | - | . | ?
COc1ccc(NC(=O)N2c3ccc(OC)cc3[C@@H](NS(C)(=O)=O)[C@H](C)[C@H]2c2ccccc2)cc1 | - | . | . | . | .
Cc1cc(C)cc(C(O)c2ncc(-c3ccccc3Cl)[nH]2)c1 (centres undefined) | - | . | . | . | .
CC(C)Cn1c(N)c(C(=O)COC(=O)/C=C/c2ccccc2)c(=O)n(C)c1=O | -75.9 | - | 10.4µM | ? | .
CCCC1=Nc2cc(C(=O)N3CCC(C(=O)OCC)CC3)ccc2Sc2ccccc21 | - | - | 9.3µM | 8.3µM | -
Cc1cc(C(C)(C)C)cc(CN2CCN(S(=O)(=O)c3cccs3)CC2)c1O | -77.4 | . | . | . | .
COc1ccc(-n2nc(C(=O)NCC(=O)NC3CCCCC3)c3ccccc3c2=O)cc1 | - | - | - | - | -
CCOCCn1ccc2c(OCC(=O)Nc3ccc(OC(F)(F)F)cc3)cccc2c1=O | - | - | . | . | .
Clc1cccc(-c2nc3ccccn3c2Nc2ccc3c(c2)OCCO3)c1 | -103.9 | - | . | . | .
Cc1cccc(CN2CCN(CC(=O)NCc3ccc(Cl)cc3)C2=O)c1 | - | - | . | . | .
CN(CCO)c1ccc2c(c1)OC[C@@H](Cc1ccccc1)NS2(=O)=O | - | . | . | . | .
O=C(Nc1ccc(CN2CCOCC2)cc1)c1ccc(-c2cccc([N+](=O)[O-])c2)o1 | ? | - | 2.6µM | ? | .
O=C(Nc1ccccc1C(F)(F)F)N[C@H]1CC[C@@]23CCCN2C(=O)CCC[C@H]3C1Cc1ccccc1 (some centres undefined) | - | . | . | . | .
Cc1ccc2nc(/C(C#N)=N/O)[nH]c2c1 | - | - | 13µM | ? | -
CCCCOc1ccc(C(=O)NCCc2csc3nc(-c4ccccc4F)nn23)cc1 | - | - | . | . | .
CC(C)/C=C1\CCc2c([nH]c3ccccc23)C1=O | -70.4 | - | ? | ? | -
SMILES | HCMV antiviral | Sm TGR block | Pf growth 96h | Pf growth 48h | Giardia FBPA inh
Cc1ccc(C2(C)NC(=O)N(CC(=O)Nc3cc(S(=O)(=O)N4CCOCC4)ccc3OC(C)C)C2=O)cc1 (centres undefined) | - | . | . | . | .
Cc1ccc(S(=O)(=O)N2CCOCC2)cc1C(=O)Nc1nc2ccccc2[nH]1 | - | - | - | ? | -
Cc1ccc2c(c1)[nH]c1c(N3CCN(Cc4ccccc4)CC3)ncnc12 | -85 | - | ? | 0.52µM | -
CSc1ccc(CCNC(=O)c2ccc3c(c2)nc2n3CCCCC2)cc1 | -76 | - | . | . | .
CC(C)C(c1nnnn1C1CCCCC1)N1CCc2ccccc2C1 (centres undefined) | - | - | -[5.75 µM] | 15µM | ?
COc1ccc2sc(N(Cc3cccnc3)C(=O)c3cccs3)nc2c1 | ? | - | . | . | .
O=C(O)CC1c2ccccc2CCN1C(=O)Nc1cc(Cl)ccc1Cl (centres undefined) | - | - | . | . | .
COc1ccccc1N1Cc2ccccc2C1 | - | ? | ? | 13µM | -
Cc1cc(C(=O)CN2C(=O)NC(c3ccccc3)(c3ccccc3)C2=O)c(C)n1Cc1ccccc1 | - | - | 8.28µM | ? | -
Cc1ccc(NC(=O)C(C)OC(=O)Cn2[nH]c(=O)c3ccccc3c2=O)cc1 (centres undefined) | - | - | - | - | .
CN(C)CCNc1ccc(-c2nn(C)c(=O)c3ccccc23)cc1[N+](=O)[O-] | - | . | - | - | -
CCN(CC)CCCN=Cc1c(O)n(-c2ccccc2C)c(=O)c2ccccc12 | - | - | ? | ? | -
CN(C)c1nnnn1-c1cccc(Oc2ncc(C(F)(F)F)cc2Cl)c1 | - | - | - | - | ?
CC(OC(=O)/C=C/c1ccco1)C(=O)Nc1cccc([N+](=O)[O-])c1 (centres undefined) | - | ? | - | - | -
N/C(=N\c1nc(CSc2ccc(Cl)cc2)cc(=O)[nH]1)Nc1ccccc1C(F)(F)F | - | . | ? | 13µM | -
C=CCc1cccc(C=Nc2ccc(Br)cc2)c1O | - | - | - | - | -
CCOC(=O)c1c(NC(C)=O)sc2c(O)cccc12 | - | -[11.4 µM] | - | . | -
COc1ccc([N+](=O)[O-])cc1NC(=O)C(C)OC(=O)/C=C/c1ccco1 (centres undefined) | - | 50.1µM | - | - | -
COc1ccc(O)c(CN2CCCC(C(=O)c3ccccc3SC)C2)c1 (centres undefined) | - | ? | - | 5.2µM | -
C[C@@H]1[C@H](O)C[C@@]23COC(=O)C2=CCCC3[C@@]1(C)CCC1COC(=O)C1 (some centres undefined) | - | - | 0.0026µM | 0.0033µM | .
O=C1NCCN(Cc2ccc(Cl)c(F)c2)C1CC(=O)N1CCCO1 (centres undefined) | - | ? | ? | - | -
Cc1cccc[n+]1CC(=O)c1ccc([N+](=O)[O-])cc1 | -87 | . | . | . | .
O=C1c2ccccc2NC(c2ccc(-c3ccc(Br)cc3)o2)N1O (centres undefined) | -72 | - | - | ? | ?
Cc1cccc(NC(=O)c2nc[nH]c2C(=O)N[C@@H](Cc2ccccc2)C(=O)OC(C)(C)C)c1 | ? | - | 11.7µM | ? | ?
CCOC(=O)c1c(C)n(C)c2ccc(OCC(O)Cn3nc(C)cc3C)cc12 (centres undefined) | - | ? | . | ? | -
O=C1CNC(=O)/C1=C\N1CCCCC1 | - | - | . | - | -
CCOC(=O)C1=C(C)NC2=C(C(=O)CC(C)(C)C2)C1c1ccc2c(c1)CCCN2C (centres undefined) | - | - | - | 13µM | -
O=C(NN=Cc1cc([N+](=O)[O-])ccc1O)c1cccc2ccccc12 | - | . | . | . | .
COc1cc(-c2nc(CCNC(=O)c3ccco3)cs2)cc(OC)c1OC | - | - | 10µM | ? | .
COP(=O)(Cc1ccc(C#N)o1)OC | - | 22µM | - | - | -
